# Compound activity (PubChem)
# p53null 32C tox = p53 null cell cytotoxicity, permissive temperature; H1299-neo p53 null cells, ATP luminescence, 24 h, 32C; Potency, µM (titrated, usually from 46.1 µM), for inactives: at the top dose activity change, negative = cytotoxicity, most hits filed as cytotoxic; actives 0.62% (n = 55,000);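 further: potency means the concentration at half of the fitted maximal effect; 0% = DMSO only and -100% = full killing by 100 µM tamoxifen; nearly all actives have a fitted effect of over 55% in size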
#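 ATP-content luminescence in p53-null H1299-neo cells after 24 h compound exposure (up to 46 uM) at 32C permissive temperature; 0% and 100% killing set by DMSO and 100 uM tamoxifen; Hill-equation AC50.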
# PMP22 txn = PMP22 gene transcription modulation | S16 Pmp22-F2sN Schwann cells, FLuc/NLuc coincidence luminescence, 24 h | Potency, µM (titrated, usually from 57.5 µM), for inactives: at the top dose activity change, negative = inhibition, most hits filed as inhibitors | actives 2% (n = 43,000) | AID 1508649; active means clear falling dose curves in both reporters; inconclusive means both reporters move, but less clearly or upward; inactive means either reporter flat; the % is the NLuc reporter signal; further: potency means the concentration at half of the fitted maximal effect; on the % scale 0 is the no-effect control and ±100 the full control effect
#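 S16 Schwann cells carrying FLuc/NLuc coincidence reporter in the Pmp22 3' UTR treated with compound 24 h at 37C; FLuc then NLuc luminescence read sequentially by dual-luciferase reagents.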
# SKOV3 invasion = blocks SKOV3ip1 adhesion and invasion in omental model; SKOV3ip1-GFP adhesion/invasion on 3D omental model, fluorescence; Potency, µM (doses to about 45.8 µM), for the others: at the highest dose activity change, negative = inhibition, usual class: inhibitors; actives 0.1% (n = 46,000);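 further: potency means the concentration at half of the fitted maximal effect; plate controls were DMSO wells for no effect and tomatine positive control wells for full effect; nearly all actives have a fitted effect of over 65% in size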
#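 qHTS, 4-pt dose (0.36-46 umol/L); SKOV3ip1-GFP, 1,200 cells/well, no FBS; primary omental fibroblast/mesothelial co-culture 48 h pre-grown; 2 h RT + 16 h 37 C; PBS wash, 4% PFA; GFP count 488/509 nm.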
# S16 F2sN tox = S16 Schwann cell cytotoxicity; S16 Pmp22-F2sN Schwann cells (luciferase reporters placed in the Pmp22 gene) viability, CellTiter-Glo, 24 h; Potency, µM (doses to about 57.5 µM), inactives show top-dose activity change, negative = cytotoxicity, actives largely listed as cytotoxic; actives 0.48% (n = 43,000); further: potency means the concentration at half of the fitted maximal effect; on the % scale 0 is the no-effect control and ±100 the full control effect; nearly all actives have a fitted effect of over 65% in size
#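 CellTiter-Glo counter-screen, qHTS, 1536-well. Cells: S16(c9) Pmp22-F2sN, 500-1,000/well in DMEM + 10% FBS. Cpd 23 nL pin transfer, 24 h, 37C/5% CO2. Read: luminescence, CCD imager.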
# p53null 39C tox = selectivity test: cytotoxicity in p53 null cells, nonpermissive temperature; actives 0.97% (n = 55,000); H1299 p53-null (neo) cells, 39C, ATPlite viability, 24 h; Potency, µM (series often up to 46.1 µM), inactives show top-dose activity, negative = cell killing, hits mostly cytotoxic;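 further: potency means the concentration at half of the fitted maximal effect; 0% = DMSO only and -100% = full killing by 100 µM tamoxifen; nearly all actives have a fitted effect of over 50% in size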
#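 Cells seeded at 600/well, 37C overnight. Compound added (up to 46 uM), plates shifted to 39C for 24 hr. ATPlite added, luminescence read after 20 min at room temperature.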
# pS6 MEF inh = inhibitors of mTORC1 signaling in Tsc2-/- p53-/- MEF cells. Tsc2-/- p53-/- MEF, phospho-rpS6 immunofluorescence/PI, 24 h. Potency, µM (highest dose often 38.3 µM), inactives show at the top dose activity change, negative = inhibition, hits mostly inhibitors. actives 0.78% (n = 44,000). AID 493208;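 further: potency means the concentration at half of the fitted maximal effect; plate controls were DMSO for no effect and rapamycin for full effect; nearly all actives have a fitted effect of over 50% in size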
#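 Read-out: phospho-S6 Alexa-488 intensity over PI intensity per well, scored as % active cells using thresholds from rapamycin (7.5 nM) and DMSO controls. Tsc2-/-, p53-/- MEFs exposed to compound for 24 h; PI cell count recorded as viability.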
# NLuc sat counter = counter-screen for PMP22 expression modulators: NanoLuc inhibition, saturating substrate; Secreted NLuc enzyme (filtered S16 cell medium), Nano-Glo luminescence; shares compounds with PMP22 txn; actives 4% (n = 690); Potency, µM (highest dose often 57.5 µM), inactives show at the top dose activity change, negative = inhibition, most hits filed as inhibitors; further: potency means the concentration at half of the fitted maximal effect; on the % scale 0 is the no-effect control and ±100 the full control effect
# NLuc Km counter = inhibits NanoLuc under Km conditions, PMP22 counter-screen | actives 5% (n = 690) | AID 1508639 | secreted NLuc enzyme, coelenterazine luminescence, Km conditions | Potency, µM (top dose mostly 57.5 µM), inactives show at the top dose activity change, negative = inhibition, most hits filed as inhibitors | shares compounds with PMP22 txn; further: potency means the concentration at half of the fitted maximal effect; on the % scale 0 is the no-effect control and ±100 the full control effect
# FLuc counter = counter-screen for PMP22 expression modulators: firefly luciferase inhibition; shares compounds with PMP22 txn; purified P. pyralis FLuc, luminescence, 10 min; Potency, µM (top dose mostly 57.5 µM), for inactives: top-dose activity, negative = inhibition, hits mostly inhibitors; 690 tested, under 10 active; AID 1508640; further: % of control where 0% means no effect
# Target sequence (P08659 whole entry, looked up): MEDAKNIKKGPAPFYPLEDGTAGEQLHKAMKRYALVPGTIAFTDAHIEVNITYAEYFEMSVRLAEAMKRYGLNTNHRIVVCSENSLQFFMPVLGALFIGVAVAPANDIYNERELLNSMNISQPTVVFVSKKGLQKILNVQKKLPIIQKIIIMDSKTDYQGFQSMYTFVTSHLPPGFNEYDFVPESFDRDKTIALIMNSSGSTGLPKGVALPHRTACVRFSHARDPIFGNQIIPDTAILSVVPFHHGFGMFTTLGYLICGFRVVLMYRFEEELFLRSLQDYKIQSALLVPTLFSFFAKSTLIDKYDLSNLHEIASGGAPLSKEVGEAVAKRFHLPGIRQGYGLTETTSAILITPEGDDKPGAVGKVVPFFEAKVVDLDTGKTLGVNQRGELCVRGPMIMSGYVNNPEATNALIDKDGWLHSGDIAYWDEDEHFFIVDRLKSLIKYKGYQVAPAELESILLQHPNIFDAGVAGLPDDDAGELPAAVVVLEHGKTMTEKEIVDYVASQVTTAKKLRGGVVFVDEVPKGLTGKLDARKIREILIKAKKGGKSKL
# S16 viab conf = S16 Schwann cell cytotoxicity, confirmatory | Potency, µM (top dose mostly 57.5 µM), for inactives: at the highest dose activity change, negative = viability loss, most hits filed as cytotoxic | S16 Schwann cells viability, CellTiter-Glo ATP luminescence, 24 h | actives 7% (n = 690) | shares compounds with PMP22 txn; further: potency means the concentration at half of the fitted maximal effect; on the % scale 0 is the no-effect control and ±100 the full control effect
# PMP22 txn cnf = confirmation of modulators of PMP22 gene transcription in S16 cells. shares compounds with PMP22 txn. S16 Schwann cells Pmp22-F2sN, dual luciferase, 24 h. Potency, µM (top dose mostly 57.5 µM), for the others: top-dose activity change, negative = inhibition, actives largely listed as inhibitors. actives 22% (n = 690); active means clear falling dose curves in both reporters; inconclusive means both reporters move, but less clearly or upward; inactive means either reporter flat; the % is the FLuc reporter signal; further: potency means the concentration at half of the fitted maximal effect
# PMP22 HiBiT cnf = confirmation of modulators of rat PMP22 protein expression; shares compounds with PMP22 txn; S16 Schwann cells Pmp22-HiBiT, luminescence, 48 h; Potency, µM (doses to about 27.9 µM), for the others: at the highest dose activity change, negative = inhibition, actives largely listed as inhibitors; 95 tested, under 10 active; AID 1508647
# Target sequence (P25094 whole entry, looked up): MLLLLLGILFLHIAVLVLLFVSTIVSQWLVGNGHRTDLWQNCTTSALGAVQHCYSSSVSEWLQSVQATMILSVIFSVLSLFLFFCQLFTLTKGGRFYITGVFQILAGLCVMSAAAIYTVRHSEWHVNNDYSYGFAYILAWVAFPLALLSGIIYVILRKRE
# An asterisk follows results filed as active; i = inactive; ? = inconclusive; . = not tested or not shown. This is a sample that favours compounds with a hit; in the whole collection about 3% have one here. Unless noted, the call rests on the fitted dose curve; in most records, active means well fitted curve in the direction sought with a large enough effect; inconclusive means small, poorly fitted or top-dose-only effect, or another doubt; inactive means no such curve, though single readings can be large; an effect the other way counts as inactive or inconclusive.
SMILES,p53null 32C tox,PMP22 txn,SKOV3 invasion,S16 F2sN tox,p53null 39C tox,pS6 MEF inh,NLuc sat counter,NLuc Km counter,FLuc counter,S16 viab conf,PMP22 txn cnf,others
CCOc1ccc(C(=O)Nc2ccc3nc(SCCOc4ccccc4)sc3c2)cc1,-10.2%,10.6µM*,3.7%,10.3%,-2.6%,-4.4%,-2.5%,1.7%,4.0%,-10.6%,-40.3%,
CCN(CCCNC(=O)c1cc(Nc2ccc(OC)cc2OC)nc2ccccc12)c1cccc(C)c1,10.9%,15µM*,-5.3%,-7.1%,8.3%,2.3%,-12.9%,-0.5%,-21.5%,-4.2%,-17.8%,
O=c1c(-c2ccc(O)cc2)coc2cc(OC3O[C@H](CO)[C@H](O)[C@H](O)[C@H]3O)cc(O)c12 (some centres undefined),.,.,-37.6%,.,.,.,.,.,.,.,.,
CCC(=O)N1CCc2cc(Br)cc(S(=O)(=O)N3CCC(C(=O)NC(C)(C)C)CC3)c21,6.1%,-34.0%,i,16.7%,-24.2%,-0.6%,-16.7%,-3.2%,-12.1%,-1.6%,-6.1%,
Cc1[nH]c2ccccc2c1C1(O)C(=O)N(Cc2ccccc2)c2ccc(Br)cc21 (centres undefined),17.7%,16µM*,i,-9.4%,?,?,-16.0%,?,-1.3%,?,?,
O=C(Cc1ccc(-c2ccc(OCCN3CCOCC3)cc2)cn1)NCc1ccccc1,.,.,-26.0%,.,.,.,.,.,.,.,.,
CCCn1c(=O)c2[nH]c(C34CC5CC3C[C@@H](C5)C4)nc2n(CCC)c1=O,.,.,-4.5%,.,.,.,.,.,.,.,.,
O=C(NCCCN1CCN(c2ccc(F)cc2)CC1)c1cc2c(Cl)nc3ccccc3c2s1,-0.4%,14.1µM*,4.1%,16.4%,-24.3%,-2.7%,-12.8%,-11.4%,1.0%,-19.3%,?,PMP22 HiBiT cnf=10.5%
CC(C)c1ccc(OCC(=O)Nc2cc(-c3nc4ncccc4o3)ccc2Cl)cc1,-2.4%,12.6µM*,i,21.0%,-10.9%,-0.4%,-4.9%,4.5%,-8.6%,3.4%,?,
O=C(NCc1cccs1)c1ccc(CSc2nc3cccnc3n2Cc2ccccc2)cc1,1.3%,-27.4%,0.8%,?,-17.1%,-4.9%,.,.,.,.,.,
O=S(=O)(NCc1ccc(F)cc1)c1ccc(N2CCCCS2(=O)=O)cc1,2.6%,11.9µM*,-5.1%,?,1.5%,-29.7%,-1.9%,-3.4%,-1.2%,-7.2%,2.5%,
COc1ccc(-c2nc3c(C#N)c[nH]n3c2NC2CCCC2)cc1,-7.3%,15µM*,1.2%,22.4µM*,-9.8%,0.2%,?,?,-16.2%,12.2%,?,
Cc1ccc(NC(=O)CSc2nc3ccccc3nc2Cc2ccccc2)c(C)c1,4.1%,9.46µM*,-2.9%,-3.1%,6.3%,0.0%,-4.0%,-2.7%,-1.2%,16.6%,?,
CC1(C)CCC(CN2CCN(c3ccc(C(=O)NS(=O)(=O)c4ccc(NCC5CCOCC5)c([N+](=O)[O-])c4)c(Oc4cnc5[nH]ccc5c4)c3)CC2)=C(c2ccc(Cl)cc2)C1,.,.,22.1%,.,.,.,.,.,.,.,.,
CCN1CCN(CC(=O)Nc2ccc(-c3cccc4c(=O)cc(N5CCOCC5)oc34)c3sc4ccccc4c23)CC1,.,.,14.6%,.,.,.,.,.,.,.,.,
COc1ccc(NC(=O)c2nnn(Cc3nc(-c4cc(OC)c(OC)c(OC)c4)oc3C)c2C)cc1,5.9%,8.5%,-6.0%,-1.5%,-4.4%,-9.8%,.,.,.,.,.,
C[C@@H](Oc1ccc2[nH]nc(C=Cc3cnn(CCO)c3)c2c1)c1c(Cl)cncc1Cl,.,.,2.5%,.,.,.,.,.,.,.,.,
Cn1cnc2c(F)c(Nc3ccc(Br)cc3F)c(C(=O)NOCCO)cc21,.,.,8.1%,.,.,.,.,.,.,.,.,
Cc1ccc(CNC(=O)c2ccc(-c3nc(CS(=O)(=O)c4ccc(C)cc4)c(C)o3)cc2)cc1,1.1%,13.4µM*,3.3%,?,11.3%,1.6%,-3.8%,1.2%,-3.2%,2.3%,-31.7%,
Cc1ccc(-n2ncc3c(N(CCO)Cc4ccccc4)ncnc32)cc1,-24.2%,-5.2%,9.0%,?,11.8%,-15.7%,.,.,.,.,.,
N#Cc1ccccc1NC(=O)c1ccc2c(Cl)c3c(nc2c1)CCCC3,0.6%,.,.,.,22.6%,.,.,.,.,.,.,
O=c1[nH]nc(OCCCc2ccc(Cl)cc2)c(NCc2cccnc2)c1Br,.,.,-3.1%,.,.,.,.,.,.,.,.,
O=S(=O)(N=Cc1c(O)ccc2ccccc12)c1cccs1,.,.,23.3%,.,.,.,.,.,.,.,.,
